A selection: hits, their analogues and other compounds. The true share with any hit is near 6.2%.
ATXN2 expr inh – Primary qHTS for Inhibitors of ATXN expression | 360,000 tested, 0.72% active | AID 1745845, 2022 | HEK-293 ATXN2-luciferase reporter, luminescence, 24 h | Potency, µM (top dose mostly 57 µM), for inactives: at the top dose activity change, negative = inhibition, most hits filed as inhibitors; note: % is set by controls: 0 for no effect and ±100 for the full control effect; nearly all actives have a fitted effect of over 55% in size
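ATXN2-luciferase reporter cells (luciferase flanked by upstream and downstream ATXN2 gene portions) were treated 24 h at 37 °C with compounds at up to 57 uM. SteadyGlo luminescence gave expression; GF-AFC fluorescence gave viability.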
HT1080 IDH1KD tx – qHTS for induction of synthetic lethality in tumor cells producing 2HG: qHTS for the HT-1080-IDH1KD cell line; HT-1080 IDH1 knockdown viability, ATP luminescence, 48 h; Potency, µM (top dose mostly 46.1 µM), inactives show at the highest dose activity, negative = toxicity, actives largely listed as cytotoxic; 360,000 tested, 2% active; AID 686971, 2013;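 note: 0% = DMSO wells and -100% = cell-free medium wells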
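HT-1080-IDH1KD cells (IDH1 knocked down), 750/well in RPMI with 5% FBS, treated with compound 48 h at 37 degrees C. Viability by CellTiter-Glo luminescence, normalised to DMSO and no-cell wells; concentration-response curves classed.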
HT1080NT lethal – qHTS for induction of synthetic lethality in tumor cells producing 2HG: qHTS for the HT-1080-NT fibrosarcoma cell line | 360,000 tested, 1.6% active | HT-1080-NT fibrosarcoma viability, CellTiter-Glo ATP luminescence, 48 h | AID 686970, 2013 | Potency, µM (doses to about 46.1 µM), inactives show at the highest dose activity, negative = less viability, actives largely listed as cytotoxic;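 note: NT is the 2HG producing partner of a matched IDH1 knockdown line; 0% = DMSO-treated cells and -100% = media-only wells without cells; nearly all actives have a fitted effect of over 55% in size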
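HT-1080-NT; 750 cells/well; 5% FBS RPMI; 48 h compound, 37 degrees C; CellTiter-Glo luminescence; curve fitting and curve-class assignment.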
KB-3-1 tox – qHTS assay for MDR1-selective chemotherapeutics: Primary screen using the parental adenocarcinoma cell KB-3-1. KB-3-1 viability, CellTiter-Glo ATP luminescence, 72 h. Potency, µM (doses to about 46.1 µM), most hits filed as cytotoxic. 400,000 tested, 1.4% active. AID 1347075, 2019; note: % is set by controls: 0 for no effect and ±100 for the full control effect; nearly all actives have a fitted effect of over 60% in size
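Luminescent ATP read-out (CellTiter-Glo) measures survival of drug-naive KB-3-1 cells after 72 h compound exposure at 37 °C. Titration series was screened from lowest to highest concentration, with DMSO vehicle plates as background controls.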
KB-V1 MDR tox – qHTS assay for MDR1-selective chemotherapeutics: Primary screen using the drug-selected MDR subline cells KB-V1. KB-V1 MDR cells viability, CellTiter-Glo, 72 h. Potency, µM (doses to about 46.1 µM), hits mostly cytotoxic. 400,000 tested, 3.4% active; note: % is set by controls: 0 for no effect and ±100 for the full control effect; nearly all actives have a fitted effect of over 60% in size
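Readout: CellTiter-Glo luminescence, 10 min after addition. Cells: KB-V1 MDR subline, 72 h at 37 degrees C with compound. Analysis: corrected, normalized data fitted to concentration-effect curves.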
S2 tox – Viability Counterscreen for Primary qHTS for Inhibitors of ATXN expression; AID 651635, 2014; 400,000 tested, 0.49% active; S2 cells (HEK-293 line with an ATXN2-luciferase reporter) viability, CellTiter-Fluor protease fluorescence, 24 h; Potency, µM (series often up to 56.7 µM), hits mostly cytotoxic; note: nearly all actives have a fitted effect of over 40% in size
* marks the source's active call; other numbers are inactive results; i = inactive; ? = inconclusive; . = no result shown; [ ] = remark or other dose. Calls come from the whole dose curve; as a rule, active = well fitted curve in the direction sought with a large enough effect; inconclusive = small, poorly fitted or top-dose-only effect, or another doubt; inactive = no such curve, though single readings can be large; an effect the other way counts as inactive or inconclusive. Potency is the fitted concentration of half-maximal effect.

SMILES	ATXN2 expr inh	HT1080 IDH1KD tx	HT1080NT lethal	KB-3-1 tox	KB-V1 MDR tox	S2 tox
CCn1c(COc2ccc(=O)n(-c3ccccc3)n2)nnc1SCc1ccccc1	0%	3%	3%	i	i	i
Cc1ccc(CNC(=O)Cc2ccc(-c3ccccc3)cc2)cc1	0%	2.8µM*	4µM*	i	i	?
CN(CC(=O)Nc1ccc(Cl)cc1)C(=O)c1ccc(S(=O)(=O)Nc2ccccc2)cc1	?	16µM*	13µM*	i	i	i
Cn1c(CNc2ccccn2)c(C#N)c2ccccc21	2%	-22%	-13%	i	23µM*	i
CCOc1ccc(N2CC(C(=O)Nc3cc(S(=O)(=O)N4CCCCC4)ccc3C)CC2=O)cc1 (stereo not given)	-9%	-2%	0%	i	18µM*	i
CCc1nnc(NC(=O)CSc2nnc(-c3ccccc3O)n2-c2ccc(C)cc2)s1	20%	13µM*	13µM*	?	?	i
O=C(NCc1ccc(Cl)cc1)c1ccccc1CCc1ccccc1	-7%	-6%	-2%	i	21µM*	?
NNC(=O)c1[nH]c2ccc([N+](=O)[O-])cc2c1-c1ccccc1	.	3.7µM*	?	?	i	i
CC(NC(=O)c1ccco1)c1nnc2n1CCN(Cc1ccc(N(C)C)cc1)CC2 (stereo not given)	.	.	.	.	.	i
COc1ccc(-c2c(-c3ccc(OC)c(C)c3O)n[nH]c2C)cc1	?	18µM*	?	i	i	.
O=C(C[n+]1ccccc1Cl)c1ccc(F)cc1	.	.	.	i	i	.
CCOc1ccc(C2N3CC4(C(C)C)CN2CC(C(C)C)(C3)C4=O)cc1OC (stereo not given)	8%	.	.	i	i	i
Cc1cccc(C)c1OCC(=O)N(Cc1ccccc1F)C1CCS(=O)(=O)C1 (stereo not given)	.	.	.	?	i	.
O=c1c2c(nc3c(-c4ccc(Cl)cc4)c[nH]n13)CCC2	13µM*	?	-21%	?	4.6µM*	?
O=C(Nc1ccc(Cl)c(C(F)(F)F)c1)Nc1nnc(-c2ccncc2)s1	.	.	.	?	i	.
C[C@H](O)[C@@H]1CN2CCc3c([nH]c4ccc(-c5ccc6c(c5)OCO6)cc34)[C@@H]2C[C@@H]1N(C)C(=O)Nc1ccc(F)cc1	?	21µM*	?	5.8µM*	?	32µM*
O=C(Nc1cccc(C(F)(F)F)c1)Nc1ccc(N2CCCC2)c(S(=O)(=O)Nc2ccccc2Cl)c1	?	8.2µM*	?	7.3µM*	8.2µM*	?
C=C1NN(Cc2ccccc2)C(=O)N1c1ccc(OCc2ccccc2)cc1	.	.	.	i	i	.
Cc1ccc2nc(SCc3ccc([N+](=O)[O-])cc3)nc(C)c2c1	-13%	6%	13%	?	i	i
Cc1nc2cc(NCc3nc4ccccc4n3Cc3ccccc3)ccc2n1C	48%	?	?	i	10µM*	?
CC(C)(C)N1C(=O)c2ccc(C(=O)Nc3ccc(O)cc3)cc2C1=O	-17%	?	?	?	8.2µM*	?
CC(C)CCSc1nc2c(c(=O)n(C)c(=O)n2C)n1Cc1ccccc1Cl	21%	.	.	i	?	i
CCN1/C(=C/c2ccc3cc(C)ccc3[n+]2C)Sc2ccc3sccc3c21	.	?	16µM*	i	i	.
Nc1nc(Cl)nc2c1ncn2[C@@H]1O[C@H](CO)[C@@H](O)[C@H]1F	0.0097µM*	.	.	.	.	.
Fc1ccccc1NC(=S)N/N=C/c1ccccc1Br	67%	7.1µM*	7.1µM*	i	i	i
SMILES	ATXN2 expr inh	HT1080 IDH1KD tx	HT1080NT lethal	KB-3-1 tox	KB-V1 MDR tox	S2 tox
COc1ccc(-c2nnc(NC(=O)c3ccc(S(=O)(=O)N(C)CC4CCCO4)cc3)o2)c(OC)c1 (stereo not given)	-26%	-26%	-25%	i	5.8µM*	?
CC1CCN(c2nc3c(c(=O)n(C)c(=O)n3C)n2CCSc2nc3ccccc3s2)CC1	-21%	-10%	-7%	?	15µM*	?
O=C1/C(=C/c2cccnc2)SC(=S)N1Cc1ccco1	-19%	?	-18%	13µM*	21µM*	i
CCCCNS(=O)(=O)c1ccc2nc(SCC(N)=O)[nH]c2c1	.	-3%	-13%	i	i	i
CCOC(=O)Cn1c(=O)n(C2CCCCC2)c2nc(-c3ccc(OC)cc3)nc(C(N)=O)c21	-13%	.	.	?	i	i
CCOC(=O)c1c(C)oc2nc(C)nc(Nc3cc(C)ccc3OC)c12	10%	.	.	i	?	i
COc1ccc(S(=O)(=O)N2CCC3(CC2)OCCN3S(=O)(=O)c2cccs2)cc1	7%	5%	-2%	i	8.2µM*	?

Bioassay records (PubChem BioAssay)
